# Whole data set: some 1,600 compounds, median “plate-normalized OD600 growth (mean of duplicates)” near 0.31, cut for the lowest 2% near 0.23. Only a selection was taken, and the lowest values are over-represented in it overall.
# System: Escherichia coli BW25113
# Assay: plate-normalized OD600 growth (mean of duplicates) (OD600 (normalized)); higher = more growth (less inhibition)
# Conditions: 10 µM
# Protocol: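 E. coli BW25113 in LB (100 µl, 96-well, no shaking) was exposed to 10 µM of each compound (here the ChemBridge subset of a ~30,000-member library) and grown at 37°C for 24 h or 15°C for 48 h, in duplicate. Growth was read as OD600 and the duplicate ODs were normalized across screening plates to correct plate-to-plate variation.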
Compound,"plate-normalized OD600 growth (temperature: 15°C, 48 h)","plate-normalized OD600 growth (temperature: 37°C, 24 h)"
OCCN1CCN(Cc2ccc(F)c(F)c2)CC1,0.247,0.612
Cc1ccc2c(c1)C1CN(C)CCC1N2 (stereo not given),0.227,0.61
Fc1ccc(N2CCN(CCc3ccccc3)CC2)cc1,0.24,0.615
COc1ccc(Br)cc1CN1CCN(C)CC1,0.26,0.617
Oc1cccc(CN2CCN(c3ccccc3Cl)CC2)c1,0.26,0.611
Nc1ccc(Oc2ccc(N)cc2)cc1,0.168,0.608
Cc1ccccc1-n1c(/C=C/c2ccccc2[N+](=O)[O-])nc2ccccc2c1=O,0.239,0.651
Cc1[nH]c2ccccc2c1CCCNC1CCCCC1,0.264,0.644
COc1ccccc1N1CCN(Cc2ccc(N(C)C)cc2)CC1,0.234,0.615
COc1ccc(N2CCN(Cc3ccc(N(C)C)cc3)CC2)cc1,0.271,0.65
CCN1CCN(Cc2ccc(OC)c(C)c2)CC1,0.261,0.606
COc1cc(CN2C[C@@H]3C[C@@H](C2)c2cccc(=O)n2C3)cc(I)c1O,0.263,0.634
Cc1ccc(-c2nc3ccccc3c(=O)n2-c2cccc(O)c2)cc1,0.247,0.61
CN1C(=O)N(C)C(=O)C(CCc2ccncc2)(CCc2ccncc2)C1=O,0.266,0.631
COc1cccc(CN2CCN(c3cccc(Cl)c3)CC2)c1,0.26,0.623
Fc1ccc(CN2CCN(c3cccc(Cl)c3)CC2)c(F)c1,0.253,0.623
Clc1cccc(N2CCN(Cc3ccc4c(c3)OCO4)CC2)c1,0.275,0.647
Cc1ccccc1CN1CCN(c2ccc([N+](=O)[O-])cc2)CC1,0.23,0.605
COc1ccc(CN2C(=O)CC(=O)NC2=O)cc1,0.265,0.633
Cc1cccc(C)c1-n1nnnc1C1(Nc2cccc(O)c2)CCCCC1,0.252,0.643
CCOc1cc(/C=C/[N+](=O)[O-])ccc1O,0.209,0.585
O=c1cccc2n1C[C@H]1C[C@H]2CN(Cc2c(Cl)cccc2Cl)C1,0.284,0.625
COc1cc(Cc2ccc(N)c(OC)c2)ccc1N,0.255,0.625
CN1C(=O)C(C2(C#N)CCCCC2)C(=O)N(C)C1=O,0.264,0.635
CCC(N)C(=O)c1ccc(Br)cc1 (stereo not given),0.219,0.624
Oc1cccc(CN2CCN(c3ccc(F)cc3)CC2)c1,0.222,0.646
Cc1cccc(CN2CCN(c3ccccc3)CC2)c1,0.223,0.663
O=c1cccc2n1C[C@H]1C[C@H]2CN(Cc2cccc(Cl)c2Cl)C1,0.28,0.659
COC1CCCCC1NC1CCCCC1 (stereo not given),0.234,0.614
COc1cccc(CN2CCN(c3ccccc3)CC2)c1,0.252,0.608
